# According to PubChem BioAssay (Tox21):
# Several values for one entry are separate records, joined by “and”; a condition that tells them apart may be missing. Equal entries are not always repeated. Records with an inconclusive call do not appear. Entries that show only a call come without a potency. More than one record can exist for a structure, and the calls need not agree. Activity calls are given as the source filed them. Unless noted, the call rests on the fitted dose curve; in most records, active means well fitted curve in the direction sought with a large enough effect in the repeat runs; inconclusive means weak or mixed curves; inactive means no such curve, though single readings can be large; an effect the other way counts as inactive or inconclusive.
# What was measured:
# [1] = qHTS assay to identify small molecule antagonists of the estrogen receptor alpha (ER-alpha) signaling pathway using the BG1 cell line in the presence of 0.1 nM 17-beta-estradiol - cell viability counter screen (AID 1259241); further: nearly all actives have a fitted effect of over 40% in size; further: potency means the concentration at half of the fitted maximal effect
# Outline: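 Viability in VM7Luc4E2 cells after 22 hr compound exposure under 0.1 nM 17beta-estradiol stimulation, by CellTiter-Fluor.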
# [2] = qHTS assay to identify small molecule antagonists of the androgen receptor (AR) signaling pathway using the MDA cell line in the presence of 0.5 nM R1881 - cell viability counter screen (AID 1259242); further: nearly all actives have a fitted effect of over 45% in size; further: potency means the concentration at half of the fitted maximal effect
# Outline: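 Live-cell protease activity was measured by CellTiter-Fluor fluorescence after 30 min. Before that, MDA-kb2 MMTV-luciferase cells had 16 hr at 37C without CO2, exposed to test compounds and 0.5 nM R1881 final.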
# [3] = qHTS assay to identify small molecule HDAC inhibitors (AID 1259364); further: nearly all actives have a fitted effect of over 45% in size; further: potency means the concentration at half of the fitted maximal effect; on activity change, negative = inhibition: top concentration of the series differs between compounds
# Outline: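 Luminescence read after 30 min room-temperature HDAC-Glo incubation measures cellular class I/II HDAC activity. Compounds were applied for 2 hr at 37 C to HCT-116 wild-type cells seeded the day before.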
# [4] = qHTS assay to identify small molecule agonists of the sonic hedgehog signaling (Shh) pathway - cell viability counter screen (AID 1259366); further: nearly all actives have a fitted effect of over 50% in size; further: potency means the concentration at half of the fitted maximal effect
# Outline: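 Stable Gli1-Luc NIH/3T3 clone, 2,000 cells/well. Compound exposure 24hr at 37C. Read-out: CellTiter-Fluor fluorescence.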
# [5] = qHTS assay to identify small molecule antagonists of the sonic hedgehog signaling (Shh) pathway - cell viability counter screen (AID 1259367); further: nearly all actives have a fitted effect of over 55% in size; further: potency means the concentration at half of the fitted maximal effect
# Outline: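 Tox21 library chemicals were tested on a Gli1-Luc NIH/3T3 clone (2,000 cells/well) stimulated by conditioned medium; viability was quantified as fluorescence from CellTiter-Fluor reagent added at 23 hr.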
# [6] = qHTS assay to identify small molecule agonists of the sonic hedgehog signaling (Shh) pathway (AID 1259368; calls by dose curve;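 further: NIH/3T3-derived 3T3Gli1-Luc cells carrying a stable Gli1-driven firefly luciferase reporter; series mostly up to about 92 µM; nearly all actives have a fitted effect of over 15% in size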)
# Outline: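 Luminescence was read after 30 min at room temperature with luciferase reagent. Before that, 3T3Gli1-Luc cells (NIH/3T3 clone, stable Gli1-Luc reporter; 2,000/well) were exposed to compounds for 24 hr at 37C, 5% CO2, compounds being added 4 hr post-plating.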
# [7] = qHTS assay to identify small molecule antagonists of the sonic hedgehog signaling (Shh) pathway (AID 1259369; calls by dose curve; further: nearly all actives have a fitted effect of over 45% in size; further: potency means the concentration at half of the fitted maximal effect)
# Outline: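 Antagonist mode: compound added to 3T3 Gli1-Luc cells followed by conditioned-medium stimulation, 24 h at 37 C, 5% CO2. Inhibition taken as loss of Gli1-driven luciferase luminescence.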
# [8] = molecular target: Androgen receptor (Homo sapiens) (UniProt P10275); test: qHTS assay to identify small molecule antagonists of the androgen receptor (AR) signaling pathway using the MDA cell line in the presence of 0.5 nM R1881 (AID 1259243); further: nearly all actives have a fitted effect of over 50% in size; further: potency means the concentration at half of the fitted maximal effect
# Outline: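 Luminescent reporter readout (ONE-Glo, 30 min, room temperature) after 16 hr co-treatment of MDA-kb2 cells with test compounds and 0.5 nM R1881 final, at 37C without CO2. The MMTV-driven luciferase responds to both AR and GR.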
# [9] = molecular target: Estrogen receptor (Homo sapiens) (UniProt P03372); test: qHTS assay to identify small molecule antagonists of the estrogen receptor alpha (ER-alpha) signaling pathway using the BG1 cell line in the presence of 0.1 nM 17-beta-estradiol (AID 1259244); further: nearly all actives have a fitted effect of over 50% in size; further: potency means the concentration at half of the fitted maximal effect
# Outline: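 Luciferase luminescence (ONE-Glo, 30 min at room temperature) was read after 22 hr at 37C exposure to compounds plus 17beta-estradiol at 0.1 nM final. Cells were VM7Luc4E2 with endogenous ER-alpha and an ERE-driven luciferase, pre-cultured 5 days in hormone-depleted medium.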
# [10] = qHTS assay to identify small molecule HDAC inhibitors - cell viability counter screen (AID 1259365); further: nearly all actives have a fitted effect of over 50% in size; further: potency means the concentration at half of the fitted maximal effect
# Outline: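 Cytotoxicity was gauged in wild-type HCT-116 cells after a brief 2hr treatment with DMSO-dissolved compounds at 37C and 5% CO2, using CellTiter-Glo luminescence developed for 30min at room temperature.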
# Chain of Estrogen receptor (Homo sapiens) (P03372 whole entry, looked up): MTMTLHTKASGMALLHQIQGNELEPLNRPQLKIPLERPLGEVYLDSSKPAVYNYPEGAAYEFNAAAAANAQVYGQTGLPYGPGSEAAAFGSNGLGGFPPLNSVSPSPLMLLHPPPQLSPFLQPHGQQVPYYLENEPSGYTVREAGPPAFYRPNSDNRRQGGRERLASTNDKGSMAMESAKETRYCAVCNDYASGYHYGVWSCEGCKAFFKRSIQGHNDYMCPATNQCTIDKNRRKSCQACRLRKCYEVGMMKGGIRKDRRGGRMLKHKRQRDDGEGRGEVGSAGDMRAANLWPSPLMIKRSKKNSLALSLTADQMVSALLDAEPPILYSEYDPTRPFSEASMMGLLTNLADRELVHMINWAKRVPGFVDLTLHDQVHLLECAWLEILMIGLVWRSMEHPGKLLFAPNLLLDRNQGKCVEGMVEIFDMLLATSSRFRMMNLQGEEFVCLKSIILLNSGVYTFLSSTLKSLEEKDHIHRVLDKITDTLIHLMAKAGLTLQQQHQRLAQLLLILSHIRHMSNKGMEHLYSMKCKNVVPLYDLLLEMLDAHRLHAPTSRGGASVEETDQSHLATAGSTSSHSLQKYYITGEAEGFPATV
# Chain of Androgen receptor (Homo sapiens) (P10275 whole entry, looked up): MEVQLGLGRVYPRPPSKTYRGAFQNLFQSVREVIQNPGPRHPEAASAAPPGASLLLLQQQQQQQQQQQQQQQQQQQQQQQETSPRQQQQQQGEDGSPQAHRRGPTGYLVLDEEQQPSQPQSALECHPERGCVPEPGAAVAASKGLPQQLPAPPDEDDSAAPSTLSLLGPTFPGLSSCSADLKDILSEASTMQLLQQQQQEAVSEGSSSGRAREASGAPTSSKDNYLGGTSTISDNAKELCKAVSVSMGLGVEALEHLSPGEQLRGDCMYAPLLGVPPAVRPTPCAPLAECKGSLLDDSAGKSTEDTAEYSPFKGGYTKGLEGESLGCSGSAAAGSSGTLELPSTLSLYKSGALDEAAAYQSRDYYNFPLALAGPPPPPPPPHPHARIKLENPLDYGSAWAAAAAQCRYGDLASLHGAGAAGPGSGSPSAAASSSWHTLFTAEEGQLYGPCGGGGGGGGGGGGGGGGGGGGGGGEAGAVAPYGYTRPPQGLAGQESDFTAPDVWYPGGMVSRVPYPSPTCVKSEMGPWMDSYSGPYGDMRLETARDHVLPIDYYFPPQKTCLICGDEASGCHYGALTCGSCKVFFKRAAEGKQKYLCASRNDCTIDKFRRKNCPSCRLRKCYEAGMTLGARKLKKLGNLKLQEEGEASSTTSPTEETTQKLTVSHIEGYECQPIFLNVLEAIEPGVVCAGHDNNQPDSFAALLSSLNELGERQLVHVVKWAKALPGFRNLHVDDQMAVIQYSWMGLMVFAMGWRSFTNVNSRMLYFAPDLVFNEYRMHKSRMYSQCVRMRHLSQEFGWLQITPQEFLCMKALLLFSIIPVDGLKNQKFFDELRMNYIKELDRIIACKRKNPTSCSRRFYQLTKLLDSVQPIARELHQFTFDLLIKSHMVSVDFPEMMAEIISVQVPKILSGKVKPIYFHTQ
SMILES,Potency [1],Potency [2],Potency [3],Potency [4],Potency [5],Potency [6],Potency [7],Potency [8],Potency [9],Potency [10],"activity change, negative = inhibition [3]",activity change [6]
N#CNC#N,inactive,inactive,inactive,inactive,inactive,inactive,inactive,,,,,
C=COCCCl,inactive,,,inactive,inactive,inactive,,inactive,inactive,inactive,,
CCN(CC)c1c([N+](=O)[O-])cc(C(F)(F)F)c(N)c1[N+](=O)[O-],inactive,,inactive,inactive,inactive,inactive,9.69 µM (active),27.3 µM (active),,,,
Cc1cccc(OP(=O)(Oc2cccc(C)c2)Oc2cccc(C)c2)c1,inactive,,inactive,inactive,inactive,inactive,inactive,inactive,,inactive,,
Cc1cc(Cl)ccc1O[C@H](C)C(=O)O,inactive,inactive,,inactive,inactive,inactive,,,,inactive,,
CC(C)(O)c1cnn2c(-c3ccc(F)c(-c4c(F)cccc4C#N)c3)cnc2n1,inactive,,,,,inactive,4.33 µM (active),61.1 µM (active),,inactive,,
CN(C)C(=S)[S-].CN(C)C(=S)[S-].[Cu+2],1.67 µM (active),5.92 µM (active),,2.64 µM (active),3.33 µM (active),,1.49 µM (active),,,,-15% [at 19 µM] (inactive),"-10.5% [at 18.9 µM, stronger effect = higher value] (inactive)"
CSCCCN=C=S,inactive,inactive,inactive,inactive,inactive,inactive,inactive,,,,,
CCCCOP(=O)(CCCC)OCCCC,inactive,,inactive,inactive,inactive,inactive,,inactive,,inactive,,
Oc1c(Cl)c(Cl)cc(Cl)c1Cl,inactive,,,inactive,inactive,inactive,,66.7 µM (active),,inactive,,
C[C@@H]1CC[C@@]2(OC1)O[C@H]1[C@@H](O)[C@H]3[C@@H]4CC[C@H]5C[C@@H](O[C@@H]6O[C@H](CO)[C@H](O[C@@H]7O[C@H](CO)[C@@H](O)[C@H](O[C@@H]8OC[C@@H](O)[C@H](O)[C@H]8O)[C@H]7O[C@@H]7O[C@H](CO)[C@@H](O)[C@H](O[C@@H]8O[C@H](CO)[C@@H](O)[C@H](O)[C@H]8O)[C@H]7O)[C@H](O)[C@H]6O)[C@H](O)C[C@]5(C)[C@H]4CC[C@]3(C)[C@H]1[C@@H]2C,29 µM (active),,,32.5 µM (active),32.5 µM (active),inactive,1.15 µM (active),14.5 µM (active),57.8 µM (active),29 µM (active),,
c1ccc(Nc2ccc3ccccc3c2)cc1,inactive,inactive,,inactive,inactive,inactive,inactive,,,inactive,,
CC(C)C1CCC(Cc2ccc(Cl)cc2)C1(O)Cn1cncn1 (stereo not given),inactive,,inactive,48.1 µM (active),53.9 µM (active),inactive,17.1 µM (active),,48.1 µM (active),inactive,,
NC(=O)c1ccc(N)nc1,inactive,inactive,,inactive,inactive,inactive,,,,,,
CCOCCOC(C)=O,inactive,inactive,,inactive,inactive,inactive,,,,inactive,,
CC(C)Oc1cccc(NC(=O)c2ccccc2C(F)(F)F)c1,inactive,inactive,inactive,inactive,,inactive,,,,,,
COc1cccc2c1C(=O)c1c(O)c3c(c(O)c1C2=O)C[C@@](O)(C(=O)CO)CC3OC1CC(N2CCOC(OC)C2)C(O)C(C)O1 (stereo not given in full),13.3 µM (active),,,0.237 µM (active),0.168 µM (active),inactive,0.0067 µM (active),0.119 µM (active),0.15 µM (active),inactive,,
COc1ccc(/C(=C/C(=O)N2CCOCC2)c2ccc(Cl)cc2)cc1OC,inactive,,inactive,inactive,,inactive,,1.54 µM (active),,inactive,,
C=CCOC(N)=O,inactive,inactive,,inactive,inactive,inactive,inactive,,,inactive,,

SMILES,Potency [1],Potency [2],Potency [3],Potency [4],Potency [5],Potency [6],Potency [7],Potency [8],Potency [9],Potency [10],"activity change, negative = inhibition [3]",activity change [6]
Cc1cc(N=Nc2ccccc2C)ccc1N,24.3 µM (active),,8.63 µM (active) and 4.86 µM (active),27.3 µM (active) and 30.6 µM (active),27.3 µM (active) and 30.6 µM (active),inactive,19.3 µM (active) and inactive,54.5 µM (active) and 48.6 µM (active),,inactive,,
COc1ccc([N+](=O)[O-])cc1O,inactive,,inactive,inactive,inactive,inactive,inactive,inactive,inactive,inactive,,
COS(=O)(=O)c1ccc(C)cc1,inactive,,inactive,inactive,inactive,inactive,,inactive,inactive,inactive,,
COc1cccc(C(=O)CCN[C@@H](C)[C@H](O)c2ccccc2)c1,inactive,,inactive,,,inactive,23.7 µM (active),29.8 µM (active),,inactive,,
O=C(O)C1C2CCC(O2)C1C(=O)O (stereo not given),inactive,inactive,,19.6 µM (active) and 11.2 µM (active),31 µM (active),inactive,15.8 µM (active),,,inactive,,
CN(CCCC(O)c1cccnc1)N=O (stereo not given),inactive,,inactive,inactive,inactive,inactive,inactive,inactive,inactive,inactive,,
Nc1ccccc1C(=O)OC/C=C/c1ccccc1,inactive,,,inactive,inactive,,inactive,,inactive,inactive,,
Oc1c(Br)c(Br)c(Br)c(Br)c1Br,inactive,,inactive,inactive,inactive,inactive,19.4 µM (active),,,inactive,,
COCC(=O)N(c1c(C)cccc1C)[C@H](C)C(=O)OC,inactive,,inactive,inactive,inactive,inactive,inactive,,inactive,inactive,,
[Hg+2].[I-].[I-],30.6 µM (active),,24.3 µM (active),2.43 µM (active),4.33 µM (active),inactive,,,,,,
CCCCN(CCCC)C(=S)[S-].CCCCN(CCCC)C(=S)[S-].[Zn+2],17.2 µM (active),,,5.44 µM (active),6.85 µM (active),inactive,4.85 µM (active),,13.7 µM (active),inactive,,
C=CC(=O)OCCCCOC(=O)C=C,inactive,,inactive,61.1 µM (active),,inactive,,,inactive,,,
CCCCCCCCCBr,inactive,,,,inactive,inactive,,,,inactive,,
CC1CCC(C(C)C)C(OC(=O)c2ccccc2N)C1 (stereo not given),inactive,,inactive,,inactive,inactive,26.9 µM (active),,,,,
Cc1cc(C)c(C2=C(OC(=O)CC(C)(C)C)C3(CCCC3)OC2=O)c(C)c1,inactive,,inactive,inactive,inactive,inactive,inactive,,,inactive,,
C[C@H]1CC[C@@H]2[C@@H](C)[C@H]3[C@H](C[C@H]4[C@@H]5CC=C6CC(O[C@@H]7O[C@H](CO)[C@H](O)[C@H](O[C@@H]8O[C@H](CO)[C@@H](O)[C@H](O)[C@H]8O)[C@H]7O[C@H]7O[C@@H](C)[C@H](O)[C@@H](O)[C@H]7O)CC[C@]6(C)[C@H]5CC[C@]34C)N2C1 (stereo not given in full),inactive,,inactive,,inactive,inactive,,,inactive,,,
O=C(CCl)C(Cl)Cl,inactive,,,17.4 µM (active),17.4 µM (active),inactive,2.76 µM (active),,inactive,inactive,,
Cc1c(Cl)c(=O)oc2cc(OP(=O)(OCCCl)OCCCl)ccc12,inactive,,,,inactive,inactive,,,inactive,inactive,,
